Laboratory results from PubChem BioAssay (NCATS).
Values joined by “and” are separate entries in the source; they are usually repeats but may differ in a detail not shown here. Identical values can stand only once. Results filed as inconclusive are left out. Active and inactive are the calls of the source. Unless noted, calls come from the whole dose curve; as a rule, active = well fitted curve in the direction sought with a large enough effect; inconclusive = small, poorly fitted or top-dose-only effect, or another doubt; inactive = no such curve, though single readings can be large; an effect the other way counts as inactive or inconclusive.

How the values were obtained:
[1] = qHTS for inhibitors of adenylyl cyclases using a fission yeast platform: a pilot screen against the NCATS LOPAC library (AID 1347410);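 note: plate controls were DMSO vehicle for no effect and DPI positive control for full effect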
Outline: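 Fission yeast qHTS: CHP2027 cells (AC9-GNAS-PDE4D2, fbp1-GFP), 5x10^6 cells/mL working density, EMM + His/Lys/Ura; LOPAC at up to 57 µM final; 18 h dark, 30C; GFP by laser cytometry. DPI positive control, DMSO vehicle.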

[2] = qHTS to identify inhibitors of the type 1 interferon - major histocompatibility complex class I in skeletal muscle: primary screen against the NCATS Mechanism Interrogation Plate v5.0 (MIPE) Libary (AID 1347411);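 note: plate controls were vehicle for no effect and reference inhibitor for full effect; nearly all actives have a fitted effect of over 65% in size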
Outline: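 IFN-beta-driven (4 ng/ml) HLA-B-HiBit expression in CRISPR-tagged C25cl48 myoblasts; compounds 11-pt, 1:3, max 46 uM, 24 hr exposure; lytic NanoLuc complementation luminescence.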

[3] = target: Single-stranded DNA cytosine deaminase (Homo sapiens) (UniProt Q9GZX7); assay: Validation qHTS assay for inhibitors of Activation Induced Cytidine Deaminase (AID): AID signal (AID 1347429); note: % is set by controls: 0 for no effect and ±100 for the full control effect
Outline: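 Compounds (up to 114 uM final) are tested against AID plus UDG using DJC20/DJC23 FRET substrate. Reactions incubate 4 hr at room temperature, receive NaOH for 30 min, and are read at Ex 540/Em 590 nm.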

[4] = Primary qHTS for inhibitors of La Crosse Virus (LACV) - induced cell death in SH-SY5Y cells (AID 1508616); note: potency is the fitted concentration of half-maximal effect
Outline: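 Screening measures cell viability in LACV-infected SH-SY5Y cultures. Compound was added before virus (0.01 MOI), and ATP was detected by luminescence 6 days later.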

[5] = target: Calcium and integrin-binding protein 1 (Homo sapiens) (UniProt Q99828); assay: Validation qHTS for Identification of Calcium Integrin Binding protein 1 (CIB1) Competitor (AID 1508618); note: % is set by controls: 0 for no effect and ±100 for the full control effect
Outline: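 Fluorescence polarization with 1 uM CIB1-GST and 100 nM FITC-alphaIIb peptide in HEPES pH 7.4, NaCl, 5 mM CaCl2, Tween20. Compounds at up to 114 uM final, preincubated with protein 15 min; read after 15 min more at RT.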

[6] = Counterscreen qHTS for small molecule stabilizers of the endoplasmic reticulum resident proteome: GLuc-NoTag assay (AID 1508627); note: potency is the fitted concentration of half-maximal effect
Outline: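 Counterscreen line: SH-SY5Y-GLuc-NoTag cells, treated with compound 19 hr before a 4 hr, 100 nM thapsigargin calcium depletion. Secreted Gaussia luciferase in the medium was measured by luminescence after coelenterazine was added (0.07x final), with cells unlysed.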

[7] = Confirmatory qHTS for small molecule stabilizers of the endoplasmic reticulum resident proteome: Secreted ER Calcium Modulated Protein (SERCaMP) assay (AID 1508628); note: potency is the fitted concentration of half-maximal effect; nearly all actives have a fitted effect of over 40% in size
Outline: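 GLuc-SERCaMP-expressing SH-SY5Y cells, pretreated 16 h with compound, are challenged with thapsigargin to empty ER calcium stores; after 4 h, coelenterazine is added directly to the medium and luminescence is imaged.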

[8] = Cell Viability qHTS for small molecule stabilizers of the endoplasmic reticulum resident proteome (AID 1508629); conditions: cell viability counter-screen, 100 nM thapsigargin for final 4 h;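 note: human SH-SY5Y neuroblastoma cells carrying the GLuc-SERCaMP reporter; compound exposure about 46 h in total before the viability read; % is set by controls: 0 for no effect and ±100 for the full control effect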
[9] = Primary qHTS for small molecule stabilizers of the endoplasmic reticulum resident proteome: Secreted ER Calcium Modulated Protein (SERCaMP) assay (AID 1508630); note: % is set by controls: 0 for no effect and ±100 for the full control effect
Outline: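 The SH-SY5Y reporter protocol was run at 3 concentrations up to 38.3 uM (primary) or 11 concentrations (follow-up): 16 h compound, 100 nM thapsigargin for 4 h, then extracellular luciferase luminescence.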

[10] = target: Papain (Carica papaya) (UniProt P00784); assay: Primary qHTS assay for inhibitors of the protease papain (AID 1645873)
[11] = Primary qHTS for inhibitors of nuclear receptor binding SET domain protein 2 (NSD2) in an isogenic RCH-ACV NSD2 p.E1099K mutant (9B) (AID 1645876); note: nearly all actives have a fitted effect of over 70% in size; note: potency is the fitted concentration of half-maximal effect
[12] = Primary qHTS for inhibitors of nuclear receptor binding SET domain protein 2 (NSD2) in an RCH-ACV wild type WT cells (2C) (AID 1645877); note: nearly all actives have a fitted effect of over 70% in size; note: potency is the fitted concentration of half-maximal effect
[13] = target: Calcium and integrin-binding protein 1 (Homo sapiens) (UniProt Q99828); assay: Primary qHTS for Identification of Calcium Integrin Binding Protein 1 (CIB1) Competitor (AID 1508620)
Outline: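 CIB1-GST (1 uM final) and compound incubated 15 min at room temperature before adding FITC-alphaIIb peptide tracer (100 nM final). Competition for binding read by fluorescence polarization (ex 480, em 540) after another 15 min at room temperature.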

[14] = target: Protein phosphatase 1D (Homo sapiens) (UniProt O15297); assay: RapidFire Mass Spectrometry qHTS Assay for Modulators of WT P53-Induced Phosphatase 1 (WIP1) (AID 1347424);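 note: amount of dephosphorylated VEPPL-S-QETFS peptide product formed by WIP1; series mostly up to about 63 µM; plate controls were DMSO wells for no effect and GSK830371 inhibitor control at 10 µM for full effect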
Outline: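 RapidFire mass spectrometry measured dephosphorylated peptide after 5 min room-temperature reaction of 2 uM VEPPL-pS-QETFS with 10 nM WIP1 (50 mM Tris-HCl pH 7.5, 30 mM MgCl2, 0.1 mM EGTA, BSA), following 1 hr compound preincubation; 1 uM isotope-labelled product standard.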

[15] = target: Protein phosphatase 1D (Homo sapiens) (UniProt O15297); assay: Rhodamine-PBP qHTS Assay for Modulators of WT P53-Induced Phosphatase 1 (WIP1) (AID 1347425); note: % of control where 0% means no effect
Outline: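 WIP1 (5 nM final) was preincubated with compound for 1 hour at room temperature. It then dephosphorylated 10 uM VEPPL-pS-QETFS peptide in Tris-HCl pH 7.5 with 30 mM MgCl2. Released Pi was detected by 10 uM Rh-PBP fluorescence (ex 525/em 598 nm) read at 1-min intervals for 11 min, as delta f1 - f0.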

[16] = target: Cytochrome P450 2C9 (Homo sapiens) (UniProt P11712); assay: Cytochrome P450 family 2 subfamily C member 9 (CYP2C9) small molecule antagonists: luciferase biochemical (cell-free) qHTS assay (AID 1645842; active = well fitted curve in the direction sought with a large enough effect in the repeat runs; an effect the other way counts as inactive or inconclusive; note: series mostly up to about 57 µM; % is set by controls: 0 for no effect and ±100 for the full control effect; nearly all actives have a fitted effect of over 55% in size)
Outline: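 P450-Glo CYP2C9 system: proluciferin substrate with enzyme in mix containing 0.4% BSA, 10 min at room temperature, then NADPH regeneration solution added and incubated 1 h at 37C. Detection reagent stopped reaction; luminescence read after 20 min as RLU.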

[17] = target: Cytochrome P450 2D6 (Homo sapiens) (UniProt P10635); assay: Cytochrome P450 family 2 subfamily D member 6 (CYP2D6) small molecule antagonists: luciferase biochemical (cell-free) qHTS assay (AID 1645840; active = well fitted curve in the direction sought with a large enough effect in the repeat runs; an effect the other way counts as inactive or inconclusive; note: series mostly up to about 57 µM; % is set by controls: 0 for no effect and ±100 for the full control effect; nearly all actives have a fitted effect of over 55% in size)
Outline: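 P450-Glo CYP2D6 system: proluciferin substrate converted by enzyme to luciferin, read by luminescence proportional to activity. Enzyme-substrate mix with compound 10 min at room temperature, then NADPH regeneration 1 h before detection reagent.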

[18] = A High-Content qHTS Against Drug Library for the Identification of Small Molecules that Inhibit DYT1 Early Onset Primary Dystonia-Associated Cell Pathology (AID 1645839; calls by dose curve; note: series mostly up to about 46 µM)
Outline: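 High-content imaging quantified EGFP-TorsinA mislocalization in HEK293-derived cells inducibly expressing DYT1 mutant torsinA, after 48 h exposure to compound given together with tetracycline induction. Cell count served as a toxicity channel alongside %pathology.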

Chain of Calcium and integrin-binding protein 1 (Homo sapiens) (Q99828 whole entry, looked up): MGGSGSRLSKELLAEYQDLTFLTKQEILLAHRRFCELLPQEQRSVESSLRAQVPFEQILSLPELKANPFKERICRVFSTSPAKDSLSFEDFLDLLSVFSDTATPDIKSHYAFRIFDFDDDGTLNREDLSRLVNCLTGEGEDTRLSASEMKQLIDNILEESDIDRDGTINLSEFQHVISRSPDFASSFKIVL
Chain of Single-stranded DNA cytosine deaminase (Homo sapiens) (Q9GZX7 whole entry, looked up): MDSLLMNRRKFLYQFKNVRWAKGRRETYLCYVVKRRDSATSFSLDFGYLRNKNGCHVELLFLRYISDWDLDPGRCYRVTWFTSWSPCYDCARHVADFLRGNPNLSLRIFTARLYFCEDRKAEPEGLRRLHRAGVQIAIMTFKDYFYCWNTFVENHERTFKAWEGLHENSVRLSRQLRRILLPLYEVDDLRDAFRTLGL
Chain of Papain (Carica papaya) (P00784 whole entry, looked up, the tested form may be a part): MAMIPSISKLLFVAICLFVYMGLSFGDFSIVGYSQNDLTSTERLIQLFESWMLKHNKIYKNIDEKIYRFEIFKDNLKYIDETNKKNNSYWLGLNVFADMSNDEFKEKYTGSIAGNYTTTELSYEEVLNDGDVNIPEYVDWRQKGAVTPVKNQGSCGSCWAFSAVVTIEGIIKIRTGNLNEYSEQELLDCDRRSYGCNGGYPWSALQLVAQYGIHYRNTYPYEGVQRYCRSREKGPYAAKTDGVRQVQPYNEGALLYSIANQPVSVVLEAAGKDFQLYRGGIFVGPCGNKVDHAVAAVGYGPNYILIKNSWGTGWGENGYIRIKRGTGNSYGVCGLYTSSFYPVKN
Chain of Protein phosphatase 1D (Homo sapiens) (O15297 whole entry, looked up): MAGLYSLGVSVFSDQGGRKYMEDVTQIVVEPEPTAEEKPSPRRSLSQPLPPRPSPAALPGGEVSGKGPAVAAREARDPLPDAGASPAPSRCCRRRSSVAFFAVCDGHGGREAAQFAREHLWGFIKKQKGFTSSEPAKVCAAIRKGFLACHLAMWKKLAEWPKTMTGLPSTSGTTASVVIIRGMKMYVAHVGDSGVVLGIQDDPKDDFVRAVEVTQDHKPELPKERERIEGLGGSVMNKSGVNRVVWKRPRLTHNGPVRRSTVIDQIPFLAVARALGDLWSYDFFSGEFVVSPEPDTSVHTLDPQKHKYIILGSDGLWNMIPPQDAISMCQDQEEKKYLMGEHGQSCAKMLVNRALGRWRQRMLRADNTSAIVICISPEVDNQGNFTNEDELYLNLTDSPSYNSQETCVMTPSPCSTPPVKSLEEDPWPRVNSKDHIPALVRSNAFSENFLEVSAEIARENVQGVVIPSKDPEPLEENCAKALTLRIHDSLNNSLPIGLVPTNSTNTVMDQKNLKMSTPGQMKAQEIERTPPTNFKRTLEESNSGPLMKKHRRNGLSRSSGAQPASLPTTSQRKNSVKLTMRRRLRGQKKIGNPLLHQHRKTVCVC
Chain of Cytochrome P450 2D6 (Homo sapiens) (P10635 whole entry, looked up): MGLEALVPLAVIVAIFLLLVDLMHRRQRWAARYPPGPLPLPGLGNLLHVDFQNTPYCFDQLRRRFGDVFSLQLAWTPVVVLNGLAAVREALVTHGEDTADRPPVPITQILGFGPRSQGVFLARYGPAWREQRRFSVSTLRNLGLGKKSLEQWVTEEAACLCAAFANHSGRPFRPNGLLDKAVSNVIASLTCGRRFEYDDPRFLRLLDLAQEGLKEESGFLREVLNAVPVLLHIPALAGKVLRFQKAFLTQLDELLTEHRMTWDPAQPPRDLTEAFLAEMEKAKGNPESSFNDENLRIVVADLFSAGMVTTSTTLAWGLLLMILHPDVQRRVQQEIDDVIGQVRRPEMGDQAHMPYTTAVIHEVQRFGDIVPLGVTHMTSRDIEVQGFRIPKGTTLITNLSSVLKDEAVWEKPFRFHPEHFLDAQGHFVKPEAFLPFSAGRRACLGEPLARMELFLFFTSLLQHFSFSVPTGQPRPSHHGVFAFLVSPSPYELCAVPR
Chain of Cytochrome P450 2C9 (Homo sapiens) (P11712 whole entry, looked up): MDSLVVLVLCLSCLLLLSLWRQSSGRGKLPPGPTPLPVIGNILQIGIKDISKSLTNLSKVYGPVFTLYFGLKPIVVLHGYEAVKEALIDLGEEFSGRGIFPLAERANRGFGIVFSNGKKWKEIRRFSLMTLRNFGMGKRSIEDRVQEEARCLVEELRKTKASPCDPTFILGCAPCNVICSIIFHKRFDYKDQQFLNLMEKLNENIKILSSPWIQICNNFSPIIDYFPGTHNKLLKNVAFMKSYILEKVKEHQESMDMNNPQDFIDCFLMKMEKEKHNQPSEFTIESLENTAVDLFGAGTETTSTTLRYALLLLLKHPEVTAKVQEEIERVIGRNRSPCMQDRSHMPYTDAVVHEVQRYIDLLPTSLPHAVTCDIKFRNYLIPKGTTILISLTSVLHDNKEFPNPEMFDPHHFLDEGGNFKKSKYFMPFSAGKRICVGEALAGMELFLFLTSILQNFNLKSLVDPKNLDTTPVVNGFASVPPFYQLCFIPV

C[C@H](Cc1ccc(O)c(O)c1)[C@@H](C)Cc1ccc(O)c(O)c1
active: Potency [4] 1 µM | Potency [6] 35.5 µM | Potency [7] 7.94 µM | Potency [11] 13.2 µM and 7.31 µM | Potency [12] 11.8 µM and 7.31 µM
inactive: outcome [1] | Potency [2] | outcome [3] | outcome [5] | max response [8] -16.2% | Potency [9] | Potency [10]

CCOC(=O)C(C)Oc1cccc2c(=O)n(CC(=O)Nc3ccc4c(c3)OCCO4)ccc12 (configuration not stated)
inactive: outcome [1] | Potency [2] | outcome [3] | Potency [4] | outcome [5] | Potency [13] | Potency [9] | Potency [10] | Potency [11] | Potency [12]

O=C(c1ccccc1)c1ccc2n1CCC2C(=O)O (configuration not stated)
inactive: outcome [1] | Potency [2] | Potency [14] | outcome [15] | outcome [3] | Potency [4] | outcome [5] | Potency [13] | Potency [9] | Potency [16] | Potency [10] | Potency [11] | Potency [12]

O=c1c(O)c(-c2cc(O)c(O)c(O)c2)oc2cc(O)cc(O)c12
active: Potency [11] 18.6 µM
inactive: outcome [1] | Potency [2] | outcome [3] | Potency [4] | outcome [5] | Potency [13] | Potency [9]

O=c1c(O)c(-c2ccc(O)cc2O)oc2cc(O)cc(O)c12
inactive: outcome [1] | Potency [2] | outcome [3] | Potency [4] | Potency [13] | Potency [9] | Potency [17]

O=C(O)c1cccnc1Nc1cccc(C(F)(F)F)c1
inactive: outcome [1] | outcome [15] | outcome [3] | Potency [4] | outcome [5] | Potency [13] | Potency [9] | Potency [18] | Potency [17]

CC(=O)N1CCN(c2ccc(OC[C@H]3CO[C@](Cn4ccnc4)(c4ccc(Cl)cc4Cl)O3)cc2)CC1
inactive: outcome [1] | Potency [2] | outcome [3] | Potency [4] | outcome [5] | Potency [13] | Potency [9] | Potency [10]

COc1ccc2cc([C@H](C)C(=O)O)ccc2c1
inactive: outcome [1] | Potency [2] | Potency [14] | outcome [15] | outcome [3] | Potency [4] | outcome [5] | Potency [18] | Potency [10]

Nc1nc(OCc2ccccc2)c2[nH]cnc2n1
inactive: outcome [1] | Potency [2] | outcome [3] | Potency [4] | outcome [5] | Potency [13] | Potency [9] | Potency [10]

Cc1cc(Cl)ccc1OCCCC(=O)NO
inactive: outcome [1] | Potency [2] | outcome [5] | Potency [13] | Potency [9] | Potency [10]
active: Potency [11] 1.48 µM | Potency [12] 1.66 µM
